# Unmarked numbers belong to inactive results.
# System: Caenorhabditis elegans L1 (N2)
# Assay: survival and reproduction score of C. elegans L1 (0: 0-10 living worms, 1: 11-20, 2: 21-50, 3: >50, 4: overgrown) (score 0-4); higher = more worms, less nematicidal, active = 1 or less; extreme values may be limits of the assay
# Conditions: 60 µM; 6 days; temperature: 20 °C
# Description: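 DODA library (846 commercial 1,3,4- and 1,2,4-oxadiazole compounds plus commercial nematicide controls) screened at a single dose of 60 µM (0.6% DMSO) in 96-well plates, two biological replicates. Read-outs: C. elegans N2 L1 survival/reproduction score at day 6, 20 °C (0: 0-10 worms, 1: 11-20, 2: 21-50, 3: >50, 4: overgrown/starved). C. elegans daf-2 dauer, D. dipsaci and M. hapla J2 mobility at day 5, 20 °C, and P. penetrans mobility at day 5, 20 °C, each relative to DMSO controls. M. hapla egg hatching at day 12, 25 °C, relative to the mean of 8 DMSO wells on the same plate.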
row,SMILES,survival and reproduction score
1,FC(F)(F)c1ccc(-c2noc(-c3ccccc3Cl)n2)cc1,4
2,CCn1c(SCc2nc(-c3ccccc3)no2)nc2ccccc21,4
3,Brc1ccc(-c2noc(-c3cccs3)n2)o1,0 (active)
4,COc1ccc(-c2noc(COc3ccc(C)cc3Br)n2)cc1,4
5,CCc1ccc(OCc2nc(-c3ccc(Cl)cc3)no2)cc1,4
6,COc1ccc(-c2noc(COc3ccc(Cl)cc3C)n2)cc1,4
7,Clc1ccccc1-c1noc(-c2ccccc2Cl)n1,2
8,COc1ccccc1NC(=O)c1ccccc1-c1nc(-c2ccccc2F)no1,4
9,CSc1ccccc1-c1nc(-c2cccnc2)no1,4
10,COc1cccc(-c2noc(COc3ccccc3C)n2)c1,4
11,Clc1ccc(-c2nc(-c3ccncc3)no2)cc1,0.5 (active)
12,CC(C)C(=O)Nc1ccccc1-c1nc(-c2ccncc2)no1,4
13,Cc1cc(OCc2nc(-c3cccnc3)no2)cc(C)c1Br,4
14,Clc1ccc(OCc2nc(-c3cccs3)no2)cc1,2.5
15,COc1ccc(C(=O)Nc2ccc(-c3nnc(SCc4ccccc4)o3)cc2)cc1,4
16,Cc1cc(Br)ccc1OCc1nc(-c2cccnc2)no1,4
17,Cc1ccc(-c2nc(-c3ccccc3)no2)cc1,0.5 (active)
18,O=C(Nc1ccccc1-c1nc(-c2cccnc2)no1)c1cc2ccccc2o1,4
19,Cc1ccc(-c2nnc(SCc3ccccc3)o2)cc1,0 (active)
20,O=C(CSc1nnc(-c2ccccc2Cl)o1)Nc1ccc(Br)cn1,4

row,SMILES,survival and reproduction score
1,Cc1cc(Cl)ccc1OCc1nc(-c2ccc(F)cc2)no1,4
2,c1cc(-c2noc(C34CC5CC(CC(C5)C3)C4)n2)ccn1,4
3,Clc1ccc(OCc2nc(-c3ccc(Br)o3)no2)cc1,3.5
4,CCOc1ccccc1-c1nc(-c2ccc(NC(=O)Cc3ccccc3OC)cc2)no1,4
5,CC(C)c1ccc(OCc2nc(-c3ccccn3)no2)cc1,4
6,Cc1cc(OCc2nc(-c3ccncc3)no2)c(C)c(C)c1Br,4
7,Fc1cccc(-c2nc(-c3ccccc3)no2)c1,0 (active)
8,CCOC(=O)c1c(NC(=O)CSc2nnc(-c3ccccc3OCC)o2)sc(C(C)=O)c1C,4
9,CCN(C(=O)CSc1nnc(-c2ccncc2)o1)c1ccccc1,4
10,COC(=O)c1ccc(CSc2nnc(-c3ccncc3)o2)cc1,4
11,O=S(=O)(CCC(F)=C(F)F)c1ncc(Cl)s1 [fluensulfone],4
12,O=C(Nc1ccccc1-c1nc(-c2cccnc2)no1)c1ccc(Cl)cc1,4
13,COc1cccc(-c2nnc(SCc3ccccc3)o2)c1,4
14,O=C(c1ccccc1-c1nc(-c2ccc(Cl)cc2)no1)N1CCCCC1,4
15,CCOC(=O)c1c(NC(=O)CSc2nnc(-c3ccc(Cl)cc3)o2)sc(C)c1C,4
16,CCOc1ccccc1-c1nnc(SCC(=O)NC(C)CC)o1 (stereo not given),4
17,Cc1ccc(-c2nnc(SCC(=O)NCCc3ccccc3)o2)cc1,4
18,Brc1ccc(OCc2nc(-c3cccs3)no2)cc1,4
19,COc1ccc(-c2noc(COc3ccc(C)cc3C)n2)cc1,4
20,Clc1ccc(SCc2nc(-c3ccccn3)no2)cc1,0.5 (active)

# — the supplement of paper PMC11219838
